Laboratory results published in PubChem BioAssay AID1962 (The Scripps Research Institute Molecular Screening Center, 2009).
Among all 300,000 compounds or so, about 2,500 (0.83%) were called active.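 How the source made its calls: active means inhibition above the mean of all tested compounds plus 3 SD, set per screening campaign (cut at about 24% in these data); inactive means the rest.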 The list comes from a sample in which actives are over-represented; it also holds similar structures and randomly drawn compounds.

Tested on: tRNA 2'-phosphotransferase TPT1 (Candida albicans SC5314)
Assay: Candida albicans TPT1 enzyme inhibitors, primary screen, biochemical, fluorescence polarization (AID 1962);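 further: plate controls were DMSO alone for no effect and ferristatin control at 100 nM for full effect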
Settings: recombinant caTPT1, FP RNA substrate dephosphorylation; at 5 µM; active compounds read high

| SMILES | inhibition |
| --- | --- |
| Cc1ccc(Nc2ccccc2N)cc1 | 38.5% (active) |
| COc1ccc(/C=C2\SC(=S)N(CCC(=O)Nc3ccccn3)C2=O)cc1OC | 1.07% (inactive) |
| O=C(N/N=C/c1c[nH]c2ccccc12)c1ccccc1O | -1.65% (inactive) |
| CC(=O)Oc1ccc(N(C(C)=O)S(=O)(=O)c2ccc3ccccc3c2)cc1Br | -2.05% (inactive) |
| COc1ccc(CCOC(=O)CNC(=O)c2ccc(Cl)cc2Cl)cc1 | -0.14% (inactive) |
| Cc1ccc(N2NC(=O)/C(=C/C=C/c3ccco3)C2=O)cc1C | 4.93% (inactive) |
| Cc1ccc(C(=O)NCC(=O)OCC(=O)Nc2cccc(S(=O)(=O)N3CCCC3)c2)cc1C | -0.56% (inactive) |
| CCC(c1nnnn1Cc1ccco1)N(Cc1cc2cc(OC)ccc2[nH]c1=O)C1CCCCC1 (stereo not given) | 38.4% (active) |
| COC(=O)C1(S(=O)(=O)C2(C(=O)OC)CCCC2)CCCC1 | -0.48% (inactive) |
| Cc1ccc(Nc2nc(C)cc(C)c2C(N)=O)cc1 | -2.11% (inactive) |
| O=C(NNC(=S)NC1CC2CCC1C2)c1ccc(Cl)cc1 (stereo not given) | -4.71% (inactive) |
| CCOc1ccc(/C=C2\SC(=S)N(NC(=O)c3ccncc3)C2=O)cc1OC | 33.7% (active) |
| CCOC(=O)/C(C#N)=C/c1ccc(N2CCN(Cc3ccccc3)CC2)cc1 | 48% (active) |
| CC(C)(C)C1C/C(=C/c2ccco2)C(=O)/C(=C/c2ccco2)C1 (stereo not given) | 71.8% (active) |
| Cc1ccc2[nH]c(=O)c(CC=C(Cl)Cl)c(C)c2c1 | 1.23% (inactive) |
| O=C(Nc1ccc(S(=O)(=O)Nc2nccs2)cc1)c1cc(=O)[nH]c2ccccc12 | 11.7% (inactive) |
| O=C(Nc1cccc(F)c1)c1cc(-c2ccco2)nc2ccccc12 | 14.1% (inactive) |
| Cc1ccc(NS(=O)(=O)c2ccc(N/N=C/c3ccccc3OCC(=O)O)c([N+](=O)[O-])c2)c(C)c1 | -2.41% (inactive) |
| CCOC(=O)C1=C(C)Nc2sc(C(=O)c3ccc(Br)cc3)c(N)c2C1c1ccc(C(=O)OC)cc1 (stereo not given) | 54.7% (active) |
| COc1ccc(-n2c(C)cc(C(=O)CN3C(=O)NC4(CCc5ccccc54)C3=O)c2C)cc1 (stereo not given) | -8.74% (inactive) |
| COc1ccc(C(=O)NC(C)c2nccs2)cc1OC1CCN(C(C)C)CC1 (stereo not given) | 1.11% (inactive) |
| CC(C)(C)C(=O)Nc1ccc(C(=O)N/N=C/c2ccccc2OC(=O)c2ccc(Cl)cc2Cl)cc1 | -2.72% (inactive) |
| CCc1ccnc(NS(=O)(=O)c2ccc3c(c2)OCCO3)c1 | -1.71% (inactive) |
| Cc1ccc(Sc2ccncc2S(N)(=O)=O)cc1 | 0.2% (inactive) |
| COc1ccc(C2=NN(C(C)=O)C(c3ccccc3)C2)cc1 (stereo not given) | -4.9% (inactive) |
| CCn1c(CC(=O)Nc2ccc(C)cc2)nnc1SCC(=O)Nc1nc(C)cs1 | 2.53% (inactive) |
| Cc1ccc(Oc2nc3ccccc3n3c(C)nnc23)cc1 | -2.63% (inactive) |

| SMILES | inhibition |
| --- | --- |
| CCC(=O)N1c2ccc(S(=O)(=O)NCc3ccco3)cc2CC1C (stereo not given) | -4.88% (inactive) |
| COc1ccc(OC)c2[nH]c(=O)c(CCNC(=O)C(C)(C)C)cc12 | 1.81% (inactive) |
| CC(=O)c1cc(NC(=O)c2ccccc2)c(=O)oc1/C=C/N(C)C | 110% (active) |
| COc1cc(N2CCCC2)c(OC)cc1/C=C(/C#N)c1cccc(Br)c1 | 103% (active) |
| CCOC(=O)c1sc(=NC(=O)c2ccc(Br)cc2)n(C)c1C | -2.11% (inactive) |
| S=C(Nc1cccc(Br)c1)N1CCn2cccc2C1c1cccnc1 (stereo not given) | 1.48% (inactive) |
| CCOC(=O)c1sc(=S)n2c1[nH]c(=O)c1ccc(C(=O)OC)cc12 | -1.57% (inactive) |
| Cc1ccc2nc(/C(C#N)=C\c3ccc(OC(=O)c4cccs4)cc3)[nH]c2c1 | 4.21% (inactive) |
| CCOc1cc(/C=C2/C(=N)N3OC(C)=CC3=NC2=O)ccc1OC | 6.06% (inactive) |
| C[n+]1ccc(/C=C/c2c[nH]c3ccccc23)cc1 | 56% (active) |
| O=C(CC12CC3CC(CC(C3)C1)C2)Nc1ccc2c(c1)COC2=O | -3.75% (inactive) |
| Cc1c(C(=O)OC(C)C)sc(NC(=O)c2cccnc2)c1C#N | 31.6% (active) |
| O=C(NCCCN1CCOCC1)c1cnn2c(-c3ccccc3)cc(-c3ccccc3)nc12 | -0.23% (inactive) |
| Cc1ccc(NC(=O)Nc2nnc(-c3ccncc3)s2)cc1 | -0.82% (inactive) |
| O=C(O)CCCN1C(=O)C2C3c4ccccc4C(c4ccccc43)[C@@H]2C1=O (stereo not given in full) | 2.01% (inactive) |
| N#CC1=C(N)Oc2c(sc3ccccc23)C1c1ccco1 (stereo not given) | 100% (active) |
| CSC1=N/C(=C\C=C\c2cccs2)C(=O)S1 | 35.6% (active) |
| O=C(CC1CCCCC1)NCc1ccccc1 | -1.14% (inactive) |
| O=S(=O)(c1cccc(Cn2nnc(-c3ccc(F)cc3)n2)c1)N1CCOCC1 | 0.07% (inactive) |
| CCOc1ccc(-n2cnnn2)cc1S(=O)(=O)N1CCC(C)CC1C (stereo not given) | 3.77% (inactive) |
| Cc1cccc2cc3c(N)c(C(=O)N4CCCc5ccccc54)sc3nc12 | 45.2% (active) |
| CC(=O)c1sc(N/N=C/c2ccc(C(C)C)cc2)nc1C | 23% (inactive) |
| COC(=O)c1[nH]c2ccccc2c1NC(=O)CN1CCCc2ccccc21 | 11.9% (inactive) |
| CC(N=Cc1nc(-c2ccccc2)oc1O)c1ccccc1 (stereo not given) | 2.4% (inactive) |
| N#C/C=C(/c1ccc(F)cc1)N1CCOCC1 | -0.18% (inactive) |
| Cc1c(-c2ccccc2)cn2c1-c1ccc(C)n1CC2 | 49% (active) |
| CC(=O)Nc1ccc(S(=O)(=O)N(C)c2nc3ccccc3nc2Cl)cc1 | -0.11% (inactive) |

| SMILES | inhibition |
| --- | --- |
| CCCC(=O)Nc1ncnc2c1ncn2[C@@H]1O[C@@H]2OP(=O)(O)OC[C@H]2[C@H]1OC(=O)CCC | -4.36% (inactive) |
| Cn1ccc(=NC=C(C#N)C#N)c2ccccc21 | 25.3% (active) |
| Cc1ccccc1S(=O)(=O)N1[C@@H](c2cccc(Cl)c2)C(C(=O)O)=CC[C@H]1c1ccc(Cl)cc1 | -1.82% (inactive) |
| COCCN(C(=O)c1ccccc1F)c1c(N)n(Cc2ccccc2)c(=O)[nH]c1=O | 1.87% (inactive) |
| CCOC(=O)CC1C(=O)NCCN1c1nc2c(C)cccn2c(=O)c1/C=C1\SC(=S)N(C(C)CC)C1=O (stereo not given) | 145% (active) |
| CCOc1ccc(/C=C/C(=O)N(CC)CC(=O)NCc2cccs2)cc1OC | -3.86% (inactive) |
| COc1ccccc1C1CC(=O)n2c(nc(-c3ccccc3)c2-c2ccccc2)S1 (stereo not given) | -2.44% (inactive) |
| Fc1ccc(/C=N/Nc2nc(-c3cccnc3)nc3ccccc23)cc1 | 0.23% (inactive) |
| CC(=O)n1c(C=Nc2ccccc2)c(O)c2ccccc21 | 37.8% (active) |
| CCOC(=O)C(C)N(c1ccccc1Cl)S(C)(=O)=O (stereo not given) | 0.94% (inactive) |
| O=C(Nc1cc(-c2ccccc2)nn1-c1ccccc1F)c1ccc([N+](=O)[O-])cc1 | 1.59% (inactive) |
| CCOc1ccc(N=Cc2c(O)n(-c3cccc(C)n3)c(=O)c3ccccc23)cc1 | 1.89% (inactive) |
| CCOC(=O)[C@H]1[C@H]2COc3ccc(Cl)cc3[C@@H]2N2C(=O)c3cc(C)ccc3NC(=O)[C@@]12C | 2.94% (inactive) |
| O=C(O)c1ccc2c(c1)C(=O)N(c1ccc(/C=C/C(=O)c3ccccc3)cc1)C2=O | 17.6% (inactive) |
| CCOC(=O)/C=c1\s/c(=C\c2ccc(C#N)cc2)c(=O)n1CC(=O)Nc1cccc(C)c1C | 1.41% (inactive) |
| COc1ccc(C2=NN(C(=O)c3ccccc3C(=O)O)C(c3ccccc3O)C2)cc1 (stereo not given) | 35.3% (active) |
| NNC(=O)c1oc2nc(-c3ccccc3)cc(-c3ccco3)c2c1N | 79.6% (active) |
| COc1ccc(CCN2C(=O)C(C)=C(C)C2=O)cc1OC | 1.36% (inactive) |
| NC(=O)c1c(NC(=O)c2ccccc2)sc2c1CCCC2 | 1.25% (inactive) |
| Cc1cc(O)c(Sc2ccccc2)c(=O)o1 | 0.86% (inactive) |
| Cc1ccc(CSCC(=O)N(C)CC(=O)Nc2cccc(F)c2)cc1 | 1.31% (inactive) |
| Cc1cc(C)nc(NNC2=CC(=O)CC(C)(C)C2)n1 | -0.26% (inactive) |
| O=c1oc2ccccc2c(CNc2ccccc2)c1[N+](=O)[O-] | -2.94% (inactive) |
| NC1=NC(=O)C(Cc2cccc(Cl)c2)S1 (stereo not given) | -2.15% (inactive) |
| NS(=O)(=O)c1cccc(NC(=O)CN2CCCc3ccccc32)c1 | 14.5% (inactive) |
| COC(=O)c1[nH]c2cccc(C)c2c1NC(=O)CN1CCCc2ccccc21 | 29% (active) |
| Cc1cc(NC(=O)Nc2c[nH]c(=O)[nH]c2=O)ccc1Br | 0.27% (inactive) |

| SMILES | inhibition |
| --- | --- |
| CCc1ccc(C(CNc2nc(C(F)(F)F)nc3ccccc23)N(C)C)cc1 (stereo not given) | -2.4% (inactive) |
| COc1ccc(Cn2c(=O)cc(C)[nH]c2=S)cc1 | -2.44% (inactive) |
| CC(=O)Nc1ccc(S(=O)(=O)NCC(=O)OCc2cc(=O)oc3ccc4ccccc4c23)cc1 | 2.61% (inactive) |
| COc1ccc(NC(=O)c2sccc2SCC#N)cc1 | -1.53% (inactive) |
| CCn1c(-c2cc(OC)ccc2OC)csc1=Nc1c(C)n(C)n(-c2ccccc2)c1=O | -1.13% (inactive) |
| COc1cc(/C=C(\C#N)c2nc3ccccc3[nH]2)ccc1O | 96.4% (active) |
| COc1cc(/C=C2\C(=N)N3N=C(CC(=O)N4CCOCC4)SC3=NC2=O)cc(OC)c1OC | 1.57% (inactive) |
| COc1ccc(/C=C(\NC(=O)c2ccccc2)C(=O)NCCN2CCOCC2)cc1OC | -0.34% (inactive) |
| CN(C)S(=O)(=O)c1cccc(-c2nn(-c3ccccc3)cc2/C=C2\SC(=S)N(CC(=O)O)C2=O)c1 | -1.23% (inactive) |
| COc1ccc(NC(=O)CN(C)C(=O)c2ccc(COc3ccccc3)o2)cc1 | 1.15% (inactive) |
| COc1ccc(/C=C(\C#N)C(=O)ONC2=NCCCCC2)cc1 | 0.43% (inactive) |
| CN(C)C1=NC[C@H](Cc2ccccc2)N1CCc1ccc(F)cc1 | -4.71% (inactive) |
| CCC(C)(C)c1ccc(Oc2ccc(NC(=O)COC(=O)C3=COCCO3)cc2)cc1 | 0.08% (inactive) |
| CN(C)c1ccc(/C=C2\NC(=S)N(Cc3ccccc3)C2=O)cc1 | 196% (active) |
| N#C/C(=C(/O)COc1cccc2ccccc12)c1nc2ccccc2[nH]1 | 14.7% (inactive) |
| O=C1NCC(=O)N(Cc2ccccc2)/C1=C/c1ccccc1 | 1.04% (inactive) |
| Cc1cc(/C=C2/SC(=O)N(CC(=O)N3CCCC3)C2=O)ccc1N1CCOCC1 | 38.1% (active) |
| O=C(Nc1ccc([N+](=O)[O-])cc1)OCCc1ccccn1 | 0.72% (inactive) |
| COc1cc(N=Cc2c(O)[nH]c3ccccc23)cc(OC)c1OC | -0.99% (inactive) |
| CC1CCN(C(=O)c2ccc(CSc3ccc(Cl)cc3)cc2)CC1 | -4.05% (inactive) |
| CCN(CC)c1ccc(/C=N/NC(=O)c2cnccn2)c(O)c1 | 1.75% (inactive) |
| Cc1ccc(S(=O)(=O)N2[C@@H](c3ccccc3F)C(C(=O)O)=CC[C@H]2c2ccc(Cl)cc2)cc1 | -4.36% (inactive) |
| C#CCOCCOCCOCCNc1nc(N2CCN(C(=O)CCCCCCCCCCNC(=O)[C@H]([C@@H](C)CC)n3cc(CCCCN=C(N)N)nn3)CC2)nc(N2CCN(C(=O)CCCCCCCCCCNC(=O)[C@H](CO)n3cc(CCCSC)nn3)CC2)n1 | -0.55% (inactive) |
| Cc1c(C(=O)N2CCCc3ccccc32)oc2ccccc12 | -2.42% (inactive) |
